Here are results for 22 compounds from PubChem BioAssay (NCATS).

The structures appear in SMILES notation. Unmarked numbers belong to inactive results. Records with an inconclusive call do not appear. A call without a number means that no potency is given here. Calls of active or inactive are those of the source. Unless noted, calls follow the shape of the dose curve; as a rule, active = well fitted curve in the direction sought with a large enough effect; inconclusive = small, poorly fitted or top-dose-only effect, or another doubt; inactive = no such curve, though single readings can be large; an effect the other way counts as inactive or inconclusive. Where a SMILES comes first, the peptide text is derived from it. Bridges are numbered along the chain shown (N, C = ends). [ ]: non-standard residue; d: D form. Orn = NCCC[C@H](N)C(=O)O; Mpa = O=C(O)CCS

The target of assay [1] is Luciferin 4-monooxygenase (Photinus pyralis) (UniProt P08659). In words: Biochemical firefly luciferase enzyme assay for NPC (AID 624030).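 Also: purified P. pyralis luciferase at 10 nM with luciferin and ATP substrate; series mostly up to about 59 µM; nearly all actives have a fitted effect of over 70% in size.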 A digest of the protocol:
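Direct inhibition of firefly luciferase enzyme (10 nM final, 50 mM Tris Acetate) assessed by luminescence within 5 minutes. Percent activity scaled between DMSO and PTC124 positive control, with concentration-effect curves classified by fit quality and response.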

Assay [2] in a line: S16 Schwann cell viability assay (CellTiter-Glo assay) (AID 624031). Also: nearly all actives have a fitted effect of over 70% in size. Also: potency is read from the fitted curve at half-maximal effect. An outline of the steps: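 Native S16 rat Schwann cells, 500-750 cells/well in DMEM with 10% FBS, dosed with compound after overnight culture and incubated 24h at 37 degree Celsius/5% CO2. Viability by CellTiter-Glo luminescence; % activity normalized to no-cell wells and DMSO-treated cells.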
In general terms: Cellular ATP, detected with luciferase, serves as a proxy for viable cell number.

The nature of assay [3]: S16 Schwann cell PMP22 intronic element beta-lactamase assay (AID 624044; calls by dose curve; also: nearly all actives have a fitted effect of over 15% in size). A digest of the protocol: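 Rat S16 Schwann cells with beta-Lac driven by a PMP22 intronic element, compound-treated 24 h at 37 °C. LiveBLAzer FRET B/G read: 460 nm normalized to potassium clavulanate vs DMSO; 535 nm FRET as viability; concentration-effect curves classified.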
Assay [4] addresses Glutaminase kidney isoform, mitochondrial (Homo sapiens) (UniProt O94925). In words: qHTS for Inhibitors of Glutaminase (GLS): LOPAC Validation (AID 624146).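 Also: glutamate product detected by oxidase and peroxidase coupled Amplex red fluorescence gain; series mostly up to about 46 µM; nearly all actives have a fitted effect of over 60% in size.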 A digest of the protocol:
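hKGA; 45 mM KH2PO4 pH 8.2 + 0.02% Tween-20; cpd via pin tool; 1 mM Gln soln; GluOx/HRP/Amplex Red; RT 30 min; fluor. t0 & final.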
Background: Quantitative high-throughput screening tests each substance at several concentrations.

Assay [5] has as its target Glucagon-like peptide 1 receptor (Homo sapiens) (UniProt P43220). In words: qHTS of GLP-1 Receptor Agonists: LOPAC Validation (AID 624148).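 Also: luminescence from a luciferase reporter switched on by cAMP; higher luminescence signal means agonism.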 A digest of the protocol:
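Agonism scored as increased luciferase luminescence driven by cAMP in HEK293 clones carrying GLP-1R. Cells settled 12 hours, received compound for 4-6 hr at 37 deg C, 5% CO2, and were read after 12 min detection reagent at RT.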

The nature of assay [6]: qHTS of Nrf2 Activators: LOPAC Validation (AID 624149). An outline of the steps: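 AREc32_Fluc cells, 1000/well in OPTI-MEM with 5% FBS, grown overnight, then exposed to compounds for 24 hr at 37 deg C, 5% CO2. ARE-driven firefly luciferase read by Steady-Glo luminescence after 30 min at RT.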
The nature of assay [7]: HTS Assay for Allosteric Antagonists of the Human D2 Dopamine Receptor: Hit Validation in HTRF (AID 624455).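 Also: stable D1 dopamine receptor cell line scored for blocking the D1 response.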 A digest of the protocol:
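Hit validation in cells stably expressing the D1 dopamine receptor, run in HTRF format. Compounds were tested for their ability to inhibit the D1-mediated response.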
(In general: TR-FRET usually uses a lanthanide donor and a delayed reading to cut background.)

For assay [8], the target named is Tumor susceptibility gene 101 protein (Homo sapiens) (UniProt Q99816). In words: qHTS Assay for Iinhibitors of HIV-1 Budding by Blocking the Interaction of PTAP/TSG101: Hit Validation (AID 651600). Also: nearly all actives have a fitted effect of over 70% in size. An outline of the steps: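 Compounds are added to the Tsg101 binding domain (10 uM final) in pH 7.5 HEPES buffer. FITC-PTAP peptide follows at 50 nM final. After 20 min at r.t., polarized FITC emission is measured.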
Chain of Tumor susceptibility gene 101 protein (Homo sapiens) (Q99816 whole entry, looked up, the tested form may be a part): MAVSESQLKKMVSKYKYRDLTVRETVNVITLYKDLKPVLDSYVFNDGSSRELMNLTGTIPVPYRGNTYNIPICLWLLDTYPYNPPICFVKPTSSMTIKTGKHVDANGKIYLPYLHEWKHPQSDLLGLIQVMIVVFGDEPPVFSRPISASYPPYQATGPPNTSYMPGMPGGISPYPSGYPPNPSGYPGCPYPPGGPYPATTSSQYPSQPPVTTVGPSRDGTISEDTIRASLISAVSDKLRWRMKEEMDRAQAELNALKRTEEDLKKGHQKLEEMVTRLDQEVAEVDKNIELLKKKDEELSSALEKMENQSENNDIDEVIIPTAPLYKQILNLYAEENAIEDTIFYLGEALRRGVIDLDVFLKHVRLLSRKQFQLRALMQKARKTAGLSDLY

Assay [9] can be described thus: qHTS assay for small molecule agonists of the antioxidant response element (ARE) signaling pathway (AID 651741; active = well fitted activation curve with a large enough effect in the signal ratio; the % refers to the signal ratio; also: potency is read from the fitted curve at half-maximal effect). An outline of the steps:
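Quantitative HTS in HepG2 cells stably expressing an ARE-beta-lactamase reporter; 16 h compound exposure at 37 C, followed by 2 h room-temperature incubation with LiveBLAzer B/G FRET substrate and fluorescence measurement.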

Assay [10] is described as follows: qHTS assay for small molecule activators of the p53 signaling pathway (AID 651743; active = well fitted activation curve with a large enough effect in the signal ratio, not every such curve was filed as active; the % refers to the signal ratio; also: series mostly up to about 92 µM). As to conditions: HCT-116 p53RE-bla, beta-lactamase FRET ratio, 16 h; active compounds read high. A digest of the protocol: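 Read-out is fluorescence intensity from the LiveBLAzer B/G FRET substrate, added for 2 hours at room temperature after HCT-116 p53RE-bla cells had been incubated with compounds for 16 hours at 37 C.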

The nature of assay [11]: qHTS assay for environmental chemicals that activate the Aryl hydrocarbon Receptor (AhR) signaling pathway (AID 651777). Also: nearly all actives have a fitted effect of over 15% in size. As to conditions: 1A2-DRE human hepatoma cells, luciferase, 24 h; active compounds read high. A digest of the protocol: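 Human hepatoma 1A2-DRE cells stably carrying a DRE/CYP1A2 promoter–luciferase reporter, 1,200 cells/well, exposed to compound 24 hr at 37 C. Luciferase read by One-Glo luminescence after 30 min at room temperature; increased signal marks AhR activation.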

Assay [12] concerns the target Peroxisome proliferator-activated receptor alpha (Homo sapiens) (UniProt Q07869). In words: qHTS assay for small molecule agonists of the peroxisome proliferator-activated receptor alpha (PPARalpha) signaling pathway (AID 651778). As to conditions: PathHunter PPARalpha complementation, chemiluminescence, 6 h; max response: active compounds read high. A digest of the protocol: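 Chemiluminescence from complemented enzyme reported PPARalpha activation in cells after 6 hr of compound treatment at 37 C. The detection reagent was incubated for 60 min at room temperature, and compounds were scored as agonists.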

Assay [13] is described as follows: S16 Schwann cell PMP22 intronic element firefly luciferase assay (AID 624032). Also: potency is read from the fitted curve at half-maximal effect; nearly all actives have a fitted effect of over 30% in size. An outline of the steps: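 Luciferase reporter of PMP22 intronic-element expression in stably transfected S16 rat Schwann cells, read by ONE-Glo luminescence after 24 h compound exposure at 37 C. Activity scaled between DMSO (0%) and positive-control PTC124; concentration-effect curves quality-classified.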

Chain of Luciferin 4-monooxygenase (Photinus pyralis) (P08659 whole entry, looked up): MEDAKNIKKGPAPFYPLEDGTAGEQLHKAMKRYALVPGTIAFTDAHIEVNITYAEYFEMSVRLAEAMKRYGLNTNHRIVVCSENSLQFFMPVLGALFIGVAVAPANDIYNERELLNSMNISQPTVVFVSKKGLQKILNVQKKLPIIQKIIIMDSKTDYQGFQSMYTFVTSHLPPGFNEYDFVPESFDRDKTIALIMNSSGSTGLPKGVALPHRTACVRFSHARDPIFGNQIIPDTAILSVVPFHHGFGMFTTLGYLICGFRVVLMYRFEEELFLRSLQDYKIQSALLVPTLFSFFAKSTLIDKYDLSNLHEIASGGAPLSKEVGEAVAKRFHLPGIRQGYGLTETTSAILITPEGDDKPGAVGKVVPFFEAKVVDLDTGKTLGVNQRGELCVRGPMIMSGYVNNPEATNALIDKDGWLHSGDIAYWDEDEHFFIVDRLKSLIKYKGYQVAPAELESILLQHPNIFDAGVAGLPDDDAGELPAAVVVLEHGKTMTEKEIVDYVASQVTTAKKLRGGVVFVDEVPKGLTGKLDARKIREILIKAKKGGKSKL
Chain of Peroxisome proliferator-activated receptor alpha (Homo sapiens) (Q07869 whole entry, looked up): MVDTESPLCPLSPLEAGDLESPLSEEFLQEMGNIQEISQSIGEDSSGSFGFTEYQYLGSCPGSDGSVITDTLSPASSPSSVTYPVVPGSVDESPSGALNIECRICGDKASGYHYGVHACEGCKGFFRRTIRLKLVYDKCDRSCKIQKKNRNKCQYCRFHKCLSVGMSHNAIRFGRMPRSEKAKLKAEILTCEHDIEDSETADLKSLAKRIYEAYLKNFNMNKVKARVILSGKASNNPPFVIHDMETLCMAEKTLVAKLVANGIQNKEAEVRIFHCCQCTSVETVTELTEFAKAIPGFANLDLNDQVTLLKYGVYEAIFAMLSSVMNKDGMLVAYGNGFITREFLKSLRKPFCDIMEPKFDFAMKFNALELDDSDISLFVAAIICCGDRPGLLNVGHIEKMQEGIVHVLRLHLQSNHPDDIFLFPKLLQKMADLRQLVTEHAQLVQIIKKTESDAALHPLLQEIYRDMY
Chain of Glutaminase kidney isoform, mitochondrial (Homo sapiens) (O94925 whole entry, looked up, canonical isoform): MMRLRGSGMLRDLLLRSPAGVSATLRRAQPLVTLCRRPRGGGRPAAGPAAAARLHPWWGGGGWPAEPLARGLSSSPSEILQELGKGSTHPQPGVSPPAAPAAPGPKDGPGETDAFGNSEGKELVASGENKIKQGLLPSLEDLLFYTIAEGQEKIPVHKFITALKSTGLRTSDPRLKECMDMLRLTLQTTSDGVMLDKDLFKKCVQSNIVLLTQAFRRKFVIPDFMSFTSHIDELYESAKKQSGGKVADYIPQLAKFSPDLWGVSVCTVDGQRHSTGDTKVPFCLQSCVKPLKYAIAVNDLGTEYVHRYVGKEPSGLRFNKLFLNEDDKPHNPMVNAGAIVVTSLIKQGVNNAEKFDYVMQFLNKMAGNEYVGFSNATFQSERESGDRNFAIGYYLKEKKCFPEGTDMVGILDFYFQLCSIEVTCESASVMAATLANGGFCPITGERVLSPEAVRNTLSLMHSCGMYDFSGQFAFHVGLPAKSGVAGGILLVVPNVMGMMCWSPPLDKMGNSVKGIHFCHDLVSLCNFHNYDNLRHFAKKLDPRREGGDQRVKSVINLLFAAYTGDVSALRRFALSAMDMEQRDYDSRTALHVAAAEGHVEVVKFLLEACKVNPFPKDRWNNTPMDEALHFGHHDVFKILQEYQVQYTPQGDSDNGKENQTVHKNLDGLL
Chain of Glucagon-like peptide 1 receptor (Homo sapiens) (P43220 whole entry, looked up): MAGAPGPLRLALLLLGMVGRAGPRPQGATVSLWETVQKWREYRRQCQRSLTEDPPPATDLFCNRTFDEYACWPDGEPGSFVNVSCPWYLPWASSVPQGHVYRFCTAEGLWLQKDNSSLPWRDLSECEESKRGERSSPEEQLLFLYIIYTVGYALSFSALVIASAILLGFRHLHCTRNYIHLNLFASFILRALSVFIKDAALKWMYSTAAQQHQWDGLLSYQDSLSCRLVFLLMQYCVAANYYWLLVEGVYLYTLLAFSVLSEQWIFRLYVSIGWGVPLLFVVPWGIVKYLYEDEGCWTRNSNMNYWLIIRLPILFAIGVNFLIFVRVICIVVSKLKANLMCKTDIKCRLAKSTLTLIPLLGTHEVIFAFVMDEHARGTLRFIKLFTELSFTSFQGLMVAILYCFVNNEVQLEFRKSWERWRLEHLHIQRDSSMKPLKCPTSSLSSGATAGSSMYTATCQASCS

On to `CCCCCCCCCCCCCCCC(=O)OCCC1CCN(CCCN2c3ccccc3Sc3ccc(S(=O)(=O)N(C)C)cc32)CC1`, for which the Potency result in assay [1] is “inactive”.

In the case of `CN(C(=O)CO)c1c(I)c(C(=O)NCC(O)CO)c(I)c(C(=O)NCC(O)CO)c1I` (stereo not given), the Potency entry in assay [1] was “inactive”.

Turning to `CCC(C)(C)OC(=O)N[C@@H](Cc1c[nH]c2ccccc12)C(=O)N[C@@H](CCSC)C(=O)N[C@@H](CC(=O)O)C(=O)N[C@@H](Cc1ccccc1)C(N)=O`, the Potency result in [1] was “inactive”.

Regarding `Cn1nnnc1SCC1=C(C(=O)O)N2C(=O)[C@@H](NC(=O)[C@H](OC=O)c3ccccc3)[C@H]2SC1`, in [1], the Potency result is “inactive”.

For the compound `CCC(=O)O`, the Potency result in assay [1] was “inactive”.

On to `O=P(O)(O)C(O)(Cc1cnc2ccccn12)P(=O)(O)O`, for which, in [1], the Potency result is “inactive”.

Regarding `O=S(=O)(O)Oc1ccc(C(c2ccc(OS(=O)(=O)O)cc2)c2ccccn2)cc1`, in assay [1], the Potency entry was “inactive”.

As for `C[C@H](/C=C/[C@H](C)C(C)(C)O)[C@H]1CC[C@H]2/C(=C/C=C3C[C@@H](O)C[C@H](O)C3)CCC[C@]12C`, the Potency result in assay [1] is “inactive”.

In the case of `O=C1C(c2[nH]c3ccc(S(=O)(=O)O)cc3c2O)=Nc2ccc(S(=O)(=O)O)cc21`, the Potency entry in [1] is “inactive”.

In the case of `CN[C@H]1CC[C@@H](c2ccc(Cl)c(Cl)c2)c2ccccc21`, the Potency result in assay [1] was “inactive”. Further, in assay [2], the Potency was 28.7 µM (active). Moreover, the call in assay [3], in [4], in assay [5], in [6] and in assay [7] was inactive.

Take `CCCCCC(O)/C=C/C=O` (stereo not given): the Potency entry in [1] is “inactive”.

As to `CC1(S(=O)(=O)O)CC(=O)c2ccccc2C1=O` (stereo not given), in [1], the Potency result is “inactive”.

For `CCCCCCCCCCCCCCCC(=O)OC/C=C(C)/C=C/C=C(C)/C=C/C1=C(C)CCCC1(C)C`, the Potency entry in assay [1] is “inactive”.

Regarding `CCOc1ccc(C[C@H]2NC(=O)CCSSC[C@@H](C(=O)N3CCC[C@H]3C(=O)N[C@@H](CCCN)C(=O)NCC(N)=O)NC(=O)[C@H](CC(N)=O)NC(=O)[C@H]([C@@H](C)O)NC(=O)[C@H]([C@@H](C)CC)NC2=O)cc1` ([Mpa][dY](Et)ITNCP[Orn]G-NH2; disulfide 1-6), the Potency entry in assay [1] is “inactive”.

`CS(=O)(=O)Nc1cc2occ(NC=O)c(=O)c2cc1Oc1ccccc1`: in [1], the Potency entry is “inactive”.

For `CC[C@H](C)/C=C(C)/C=C/C1=CC2=CC(=O)[C@]3(C)OC(=O)[C@@H](C(C)=O)[C@@H]3C2=CO1`, the call in assay [8] was inactive.

As for `CN1CC(O)c2cc(N=NC(N)=O)c(O)cc21` (stereo not given), the Potency result in assay [1] is “inactive”.

In the case of `O=S(=O)(c1ccccc1)N(CC(F)(F)F)c1ccc(C(O)(C(F)(F)F)C(F)(F)F)cc1`, in assay [9], the Potency was 27.3 µM (active). Besides, the activation is 23.4% in assay [10] and 5.58% in assay [11]. The max response in [12] was -0.426%.

As to `COC1C(OC(=O)/C=C/C=C/C=C/C=C/C(=O)O)CCC2(CO2)C1C1(C)OC1CC=C(C)C` (stereo not given), the Potency entry in assay [1] and in assay [2] was “inactive” each time.

On to `C=CCNC1=C2C[C@@H](C)C[C@H](OC)[C@H](O)[C@@H](C)/C=C(\C)[C@H](OC(N)=O)[C@@H](OC)/C=C\C=C(/C)C(=O)NC(=CC1=O)C2=O`, for which, in assay [1], the Potency result was “inactive”. Moreover, the Potency is 16.1 µM (active) in assay [2] and 0.0721 µM (active) in [13]. The outcome in assay [3] was inactive.

Regarding `CCOC(=O)Cc1cccc(-c2cc(CCCCCCc3ccc(O[C@H]4O[C@H](COC(C)=O)[C@@H](OC(C)=O)[C@H](OC(C)=O)[C@@H]4OC(C)=O)c(-c4cccc(CC(=O)OCC)c4)c3)ccc2O[C@H]2O[C@H](COC(C)=O)[C@@H](OC(C)=O)[C@H](OC(C)=O)[C@@H]2OC(C)=O)c1`, the Potency entry in [1] is “inactive”.

With `CC(=O)OC[C@H]1O[C@@H](O[C@H]2[C@H](O)[C@@H](OC(=O)c3ccccc3C(=O)O)[C@H](O)O[C@@H]2COC(C)=O)[C@H](O)[C@@H](OC(=O)c2ccccc2C(=O)O)[C@@H]1O`, the Potency result in [1] was “inactive”.
